In assay [1] the target is Retinoic acid receptor RXR-alpha (Homo sapiens) (UniProt P19793). The assay can be described thus: ATG_RXRa_TRANS: Attagene TRANS-FACTORIAL HepG2 Assay for human Retinoid X Receptor alpha (RXRa) (AID 2283012; active = hit-call score of the fitted dose curve at least 0.9, where 1 is the maximum). An outline of the steps:
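HepG2 cells transiently transfected with GAL4-UAS reporter units and chimeric RXRa-Gal4 protein, treated 24 h. Reporter mRNA measured by RT-PCR, fluorescent labelling, HpaI digestion and capillary electrophoresis. Induction fitted against DMSO.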

For assay [2], the target named is human Retinoid X Receptor beta (RXRb), RXRB (gene 6257) (UniProt P28702). The assay is described as follows: ATG_RXRb_TRANS: Attagene TRANS-FACTORIAL HepG2 Assay for human Retinoid X Receptor beta (RXRb) (AID 2283013; active = hit-call score of the fitted dose curve at least 0.9, where 1 is the maximum). An outline of the steps:
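HepG2 cells were transiently transfected with multiplexed GAL4-UAS reporters and a chimeric RXRb-Gal4 construct, then exposed for 24 h. Reporter mRNA was quantified by RT-PCR, FAM labeling, HpaI digestion and capillary electrophoresis; gain of signal was scored against DMSO.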

Assay [3] concerns the target human Thyroid Receptor alpha (THRa1), THRA (gene 7067) (UniProt P10827). The assay can be described thus: ATG_THRa1_TRANS: Attagene TRANS-FACTORIAL HepG2 Assay for human Thyroid Receptor alpha (THRa1) (AID 2283014; active = hit-call score of the fitted dose curve at least 0.9, where 1 is the maximum). An outline of the steps:
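Reporter transcript induction, read by capillary electrophoresis of 6-FAM-labelled RT-PCR products, reflects activity of a transfected THRa1-Gal4 fusion in HepG2 liver cells. Cells were dosed for 24 h; activity was fitted in the positive direction against DMSO.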

The target in assay [4] is human Vitamin D Receptor (VDR), VDR (gene 7421) (UniProt P11473). The assay can be described thus: ATG_VDR_TRANS: Attagene TRANS-FACTORIAL HepG2 Assay for human Vitamin D Receptor (VDR) (AID 2283022; active = hit-call score of the fitted dose curve at least 0.9, where 1 is the maximum). Summed up:
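Steps: transfect HepG2 with GAL4-UAS-driven reporter constructs; dose compounds 24 h; isolate RNA, reverse-transcribe, PCR-amplify with 6-FAM-labelled primer extension and HpaI digestion; quantify fragments by capillary electrophoresis relative to DMSO.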

Read-out in assay [5]: E-selectin (Homo sapiens) (UniProt P16581)
The assay can be described thus: BSK_3C_Eselectin: BioMAP Diversity Plus: 3C Assay for Eselectin Biomarker Activity (AID 2283015). The following applies: primary human endothelial cells (HUVEC); actives raise or lower the signal. Summed up:
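ELISA read-out of E-selectin on endothelial monolayers after 24 h chemical treatment. Human umbilical vein primary cells served as the system, with DMSO defining baseline activity for bidirectional fitting.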

Read-out in assay [6]: Interleukin-1 alpha (IL1a), IL1A (gene 3552)
The assay can be described thus: BSK_BE3C_IL1a: BioMAP Diversity Plus: BE3C Assay for Interleukin-1 alpha (IL1a) Biomarker Activity (AID 2283016). The following applies: primary human bronchial epithelial cells; actives raise or lower the signal. Summed up: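 Human primary bronchial epithelial cells, 24 h chemical exposure; IL-1a quantified by ELISA, fitted bidirectionally against DMSO. Cytotoxicity assessed in parallel by SRB total-protein staining at the time of measurement.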

Read-out in assay [7]: Monocyte Chemoattractant Protein-1 (MCP1), CCL2 (gene 6347)
The assay is described as follows: BSK_3C_MCP1: BioMAP Diversity Plus: 3C Assay for Monocyte Chemoattractant Protein-1 (MCP1) Biomarker Activity (AID 2283017). The note with it: primary human endothelial cells (HUVEC); actives raise or lower the signal. Summed up: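 ELISA read-out of MCP-1 from human umbilical vein endothelial cell cultures harvested 24 h post-dosing. Gain or loss of signal was fitted relative to DMSO.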

Read-out in assay [8]: Monocyte Chemoattractant Protein-1 (MCP1), CCL2 (gene 6347)
The assay can be described thus: BSK_4H_MCP1: BioMAP Diversity Plus: 4H Assay for Monocyte Chemoattractant Protein-1 (MCP1) Biomarker Activity (AID 2283018). The following applies: primary human endothelial cells (HUVEC); actives raise or lower the signal. Summed up:
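Human umbilical vein endothelial cells (4H system) exposed to chemicals for 24 h in 96-well format. MCP-1 measured by ELISA; bidirectional fitting against DMSO, with SRB total-protein staining in parallel cultures for cytotoxicity.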

Read-out in assay [9]: Human Leukocyte Antigen - DR isotype (HLADR), HLA-DRA (gene 3122)
The assay is described as follows: BSK_3C_HLADR: BioMAP Diversity Plus: 3C Assay for Human Leukocyte Antigen - DR isotype (HLADR) Biomarker Activity (AID 2283019). The note with it: primary human endothelial cells (HUVEC); actives raise or lower the signal. Summed up: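 ELISA readout of surface HLA-DR on human umbilical vein endothelium, taken 24 h after chemical treatment. Gain- and loss-of-signal were both fitted relative to DMSO.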

Read-out in assay [10]: Interleukin-8 (IL8), CXCL8 (gene 3576)
The assay is described as follows: BSK_3C_IL8: BioMAP Diversity Plus: 3C Assay for Interleukin-8 (IL8) Biomarker Activity (AID 2283020). The following applies: primary human endothelial cells (HUVEC); actives raise or lower the signal. An outline of the steps:
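Primary human umbilical vein endothelial cells were dosed for 24 h. IL-8 was quantified by ELISA and fitted bidirectionally against DMSO. Cytotoxicity was assessed in parallel cultures by SRB staining at 560 nm.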

Read-out in assay [11]: Monokine induced gamma interferon (MIG), CXCL9 (gene 4283)
The assay is described as follows: BSK_3C_MIG: BioMAP Diversity Plus: 3C Assay for Monokine induced gamma interferon (MIG) Biomarker Activity (AID 2283021). The following applies: primary human endothelial cells (HUVEC); actives raise or lower the signal. An outline of the steps:
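HUVEC primary endothelial cultures dosed with chemical; MIG quantified by ELISA at 24 h. Data fitted bidirectionally against DMSO control, with parallel SRB total-protein staining for cytotoxicity.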

Assay [12] can be described thus: BSK_3C_SRB: Viability Assessment in the BioMAP Diversity Plus: 3C Assay (AID 2283023).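 Note: fitted both ways against DMSO so a hit may be signal rise or drop.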 The following applies: primary human endothelial cells (HUVEC). Summed up: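 Absorbance at 560 nm of sulforhodamine B-stained (0.1%) total protein served as a cytotoxicity readout in human umbilical vein endothelial cells, 24 h after chemical treatment. Signal was fitted bidirectionally relative to DMSO.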

Read-out in assay [13]: Matrix Metallopeptidase 1 (MMP1), MMP1 (gene 4312)
The assay is described as follows: BSK_BE3C_MMP1: BioMAP Diversity Plus: BE3C Assay for Matrix Metallopeptidase 1 (MMP1) Biomarker Activity (AID 2283024). The note with it: primary human bronchial epithelial cells; actives raise or lower the signal. Summed up:
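Human primary bronchial epithelial cells (BE3C system) dosed for 24 h; MMP-1 quantified by ELISA. Bidirectional fit against DMSO; cytotoxicity tracked in parallel cultures by SRB total-protein staining.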

Assay [14] is described as follows: BSK_3C_Vis: BioMAP Diversity Plus: 3C Assay for Morphology Visualization (AID 2283025).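 For AC50: light microscopy image of cell morphology used as background control.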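 Note: fitted both ways so gain or loss versus DMSO counts.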 The note with it: primary human endothelial cells (HUVEC). Summed up: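 Human umbilical vein endothelial cell morphology was inspected by light microscopy 24 h after chemical dosing; scored bidirectionally relative to DMSO.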
Read-out in assay [15]: Pselectin, SELP (gene 6403)
The assay is described as follows: BSK_4H_Pselectin: BioMAP Diversity Plus: 4H Assay for Pselectin Biomarker Activity (AID 2283026). The following applies: primary human endothelial cells (HUVEC); actives raise or lower the signal. An outline of the steps: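 Primary human umbilical vein endothelial cells were treated 24 h, and cell-surface P-selectin was then quantified by ELISA. Bidirectional fit versus DMSO; cytotoxicity checked in parallel cultures by SRB total-protein staining.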

Assay [16] can be described thus: BSK_4H_SRB: Viability Assessment in the BioMAP Diversity Plus: 4H Assay (AID 2283027).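 For AC50: curves fitted both ways versus DMSO so AC50 may be loss or gain.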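 Note: cells exposed to compound for 24 h before staining.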 The following applies: primary human endothelial cells (HUVEC). Summed up:
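Human umbilical vein endothelial cells were dosed with chemical and, after 24 h, fixed with 10% TCA, stained with 0.1% sulforhodamine B, and read at 560 nm to give total protein as a cytotoxicity measure. Bidirectional fitting relative to DMSO control.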

A short description of assay [17]: BSK_BE3C_SRB: Viability Assessment in the BioMAP Diversity Plus: BE3C Assay (AID 2283028). The following applies: primary human bronchial epithelial cells. Summed up:
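Cells (human bronchial epithelial, primary) are treated with chemicals, and after 24 h the parallel cultures are fixed in 10% TCA. These are then stained with 0.1% SRB and read at 560 nm. Gain or loss of signal is fitted relative to DMSO.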

Read-out in assay [18]: Thrombomodulin, THBD (gene 7056)
The assay can be described thus: BSK_3C_Thrombomodulin: BioMAP Diversity Plus: 3C Assay for Thrombomodulin Biomarker Activity (AID 2283029). The note with it: primary human endothelial cells (HUVEC); actives raise or lower the signal. Summed up:
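Human umbilical vein endothelial cells were exposed to chemicals for 24 h; cell-surface thrombomodulin quantified by ELISA, with bidirectional fitting against DMSO baseline.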

Read-out in assay [19]: Urokinase-type plasminogen activator receptor (uPAR), PLAUR (gene 5329)
The assay is described as follows: BSK_4H_uPAR: BioMAP Diversity Plus: 4H Assay for Urokinase-type plasminogen activator receptor (uPAR) Biomarker Activity (AID 2283030). The note with it: primary human endothelial cells (HUVEC); actives raise or lower the signal. Summed up:
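Cell-surface uPAR ELISA signal, measured 24 h after dosing human umbilical vein endothelial cells, was analyzed with bidirectional fitting relative to DMSO. Parallel SRB staining of total protein tracked overt cytotoxicity.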

Read-out in assay [20]: Vascular endothelial growth factor receptor 2 (Homo sapiens) (UniProt P35968)
The assay can be described thus: BSK_4H_VEGFRII: BioMAP Diversity Plus: 4H Assay for Vascular endothelial growth factor receptor 2 (VEGFR2) Biomarker Activity (AID 2283031). The note with it: primary human endothelial cells (HUVEC); actives raise or lower the signal. An outline of the steps:
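ELISA read-out of VEGFRII in primary human umbilical vein endothelium, taken 24 h after chemical treatment. Responses are expressed relative to DMSO, with bidirectional fitting.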

Here are results for six compounds from PubChem BioAssay (EPA / NIEHS).

Inconclusive results are not listed. Activity calls are given as the source filed them. Rule for the calls, unless noted: active = hit-call score of the fitted dose curve at least 0.9, where 1 is the maximum; inactive = score below 0.9.

human Thyroid Receptor alpha (THRa1), THRA (gene 7067), sequence (P10827 whole entry, looked up, the tested form may be a part): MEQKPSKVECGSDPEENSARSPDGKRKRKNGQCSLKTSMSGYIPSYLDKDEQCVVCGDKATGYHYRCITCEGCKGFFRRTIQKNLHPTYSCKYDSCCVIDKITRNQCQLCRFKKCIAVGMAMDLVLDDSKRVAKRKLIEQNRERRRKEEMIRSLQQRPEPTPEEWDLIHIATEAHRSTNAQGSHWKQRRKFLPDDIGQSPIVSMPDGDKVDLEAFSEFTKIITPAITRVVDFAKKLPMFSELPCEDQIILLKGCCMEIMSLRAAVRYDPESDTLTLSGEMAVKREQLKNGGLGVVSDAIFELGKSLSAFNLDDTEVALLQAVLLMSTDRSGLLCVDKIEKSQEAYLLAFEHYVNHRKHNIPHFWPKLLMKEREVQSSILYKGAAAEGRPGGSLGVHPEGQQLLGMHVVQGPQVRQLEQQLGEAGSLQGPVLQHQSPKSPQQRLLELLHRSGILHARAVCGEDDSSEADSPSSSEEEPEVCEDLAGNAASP
human Vitamin D Receptor (VDR), VDR (gene 7421), sequence (P11473 whole entry, looked up, the tested form may be a part): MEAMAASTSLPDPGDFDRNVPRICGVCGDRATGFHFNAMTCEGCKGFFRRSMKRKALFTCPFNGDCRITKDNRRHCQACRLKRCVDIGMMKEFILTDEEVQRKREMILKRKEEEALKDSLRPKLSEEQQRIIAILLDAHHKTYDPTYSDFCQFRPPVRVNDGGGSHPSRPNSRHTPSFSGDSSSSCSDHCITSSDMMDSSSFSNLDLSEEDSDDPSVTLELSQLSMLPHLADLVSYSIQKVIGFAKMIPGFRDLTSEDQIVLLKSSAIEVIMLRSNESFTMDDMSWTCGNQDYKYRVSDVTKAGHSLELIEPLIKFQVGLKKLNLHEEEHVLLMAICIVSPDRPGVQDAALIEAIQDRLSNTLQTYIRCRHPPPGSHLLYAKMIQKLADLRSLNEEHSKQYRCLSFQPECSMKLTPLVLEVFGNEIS
Retinoic acid receptor RXR-alpha (Homo sapiens), sequence (P19793 whole entry, looked up, the tested form may be a part): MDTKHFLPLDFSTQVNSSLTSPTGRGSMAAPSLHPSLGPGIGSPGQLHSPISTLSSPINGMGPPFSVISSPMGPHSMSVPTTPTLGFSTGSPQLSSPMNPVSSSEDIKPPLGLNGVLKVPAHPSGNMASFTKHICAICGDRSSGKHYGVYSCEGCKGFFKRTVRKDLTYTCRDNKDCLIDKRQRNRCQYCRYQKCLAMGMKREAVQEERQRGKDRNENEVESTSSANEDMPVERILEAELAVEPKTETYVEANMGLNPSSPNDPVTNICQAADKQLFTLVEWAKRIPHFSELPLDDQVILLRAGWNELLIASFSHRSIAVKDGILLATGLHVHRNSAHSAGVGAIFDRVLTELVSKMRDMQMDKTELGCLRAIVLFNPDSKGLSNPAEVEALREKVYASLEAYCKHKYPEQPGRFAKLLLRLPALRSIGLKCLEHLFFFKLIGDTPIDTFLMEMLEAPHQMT
human Retinoid X Receptor beta (RXRb), RXRB (gene 6257), sequence (P28702 whole entry, looked up, the tested form may be a part): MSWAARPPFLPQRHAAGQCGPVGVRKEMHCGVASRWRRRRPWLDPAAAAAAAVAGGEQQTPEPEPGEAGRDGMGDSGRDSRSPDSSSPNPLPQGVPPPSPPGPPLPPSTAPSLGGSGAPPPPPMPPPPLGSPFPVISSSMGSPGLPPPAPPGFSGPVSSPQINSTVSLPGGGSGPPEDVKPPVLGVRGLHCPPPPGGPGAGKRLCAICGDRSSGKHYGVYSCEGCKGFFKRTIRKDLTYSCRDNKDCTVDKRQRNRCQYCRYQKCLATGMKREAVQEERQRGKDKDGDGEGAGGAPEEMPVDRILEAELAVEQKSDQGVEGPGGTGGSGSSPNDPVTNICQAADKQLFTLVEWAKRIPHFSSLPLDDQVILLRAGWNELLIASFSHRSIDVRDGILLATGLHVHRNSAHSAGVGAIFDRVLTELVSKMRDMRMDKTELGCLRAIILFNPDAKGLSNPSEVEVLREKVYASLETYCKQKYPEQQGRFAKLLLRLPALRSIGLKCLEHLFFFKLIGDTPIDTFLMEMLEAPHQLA
E-selectin (Homo sapiens), sequence (P16581 whole entry, looked up): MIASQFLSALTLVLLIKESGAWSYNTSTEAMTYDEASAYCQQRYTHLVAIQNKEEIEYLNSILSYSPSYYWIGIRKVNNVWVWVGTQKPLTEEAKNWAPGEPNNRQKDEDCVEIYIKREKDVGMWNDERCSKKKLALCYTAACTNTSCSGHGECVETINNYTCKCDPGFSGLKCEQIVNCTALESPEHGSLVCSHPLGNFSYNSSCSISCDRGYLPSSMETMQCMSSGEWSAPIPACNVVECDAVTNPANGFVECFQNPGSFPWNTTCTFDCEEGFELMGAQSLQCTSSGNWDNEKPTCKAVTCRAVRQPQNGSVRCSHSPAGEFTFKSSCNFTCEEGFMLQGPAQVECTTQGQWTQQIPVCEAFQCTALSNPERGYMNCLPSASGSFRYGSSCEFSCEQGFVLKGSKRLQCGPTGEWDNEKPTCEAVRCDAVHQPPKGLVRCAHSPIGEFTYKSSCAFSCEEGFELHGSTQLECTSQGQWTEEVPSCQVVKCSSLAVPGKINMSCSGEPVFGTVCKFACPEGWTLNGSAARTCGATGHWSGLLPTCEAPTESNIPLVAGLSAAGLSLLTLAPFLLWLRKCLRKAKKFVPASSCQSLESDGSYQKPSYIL

On to `Nc1c(S(=O)(=O)O)cc(Br)c2c1C(=O)c1ccccc1C2=O`, for which the call in assay [1], in assay [2], in [3] and in [4] was inactive.
For the compound `C1=CC2C3C=CC(C3)C2C1` (centres undefined), the result in assay [1], in assay [2], in assay [5], in assay [6], in [7] and in assay [8] was inactive. Moreover, the outcome in [9], in assay [10], in assay [11], in [4], in assay [12] and in assay [13] was inactive. Also, the outcome in assay [14], in [15], in assay [16], in assay [17], in assay [18] and in assay [19] was inactive. Moreover, the result in assay [20] was inactive.
`CC(C)(CO)[C@@H](O)C(=O)NCCC(=O)O`: the result in [1], in assay [2], in assay [3] and in assay [4] was inactive.
Usually AC50 stands for the midpoint of the concentration-response curve, whichever way the signal moves. Turning to `c1ccc(Oc2ccccc2)cc1`, the call in assay [1], in [6], in [11], in [4], in [13] and in assay [17] was inactive. Further, the result in assay [18], in assay [19] and in assay [20] was inactive. The AC50 is 114 µM (active) in assay [2]; 35.9 µM (active) in assay [5]; 30.3 µM (active) in assay [7]; 32.9 µM (active) in [8]; 32.8 µM (active) in assay [9]; 20 µM (active) in assay [10]. Moreover, the AC50 in assay [12] is 30 µM (active); in assay [14], 37.8 µM (active); in assay [15], 30.8 µM (active); in assay [16] it was 31.3 µM (active).
As to `O=[N+]([O-])c1ccc(O)cc1C(F)(F)F`, the result in assay [1], in assay [2], in assay [3] and in assay [4] was inactive.
For the compound `CC(C)=CCCC(C)CCOC=O` (centres undefined), the compound was classed as inactive in assay [1], in assay [2], in assay [3] and in [4].
